Screening data: PubChem BioAssay, several laboratories
Hits are enriched below; roughly 2.3% of the tested compounds scored in any of these assays.
Mcl-1 Bim block – inhibitors of Bim-Mcl-1 interaction, human; inhibition, % at 10 µM; 190,000 tested, 0.1% active; Bead-based flow cytometry, Bim peptide-Mcl-1 binding; AID 1009; in the data active means inhibition above about 40%;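 further: 0% = no compound tracer wells and 100% = peptide blocker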
Target sequence (Q07820 whole entry, looked up): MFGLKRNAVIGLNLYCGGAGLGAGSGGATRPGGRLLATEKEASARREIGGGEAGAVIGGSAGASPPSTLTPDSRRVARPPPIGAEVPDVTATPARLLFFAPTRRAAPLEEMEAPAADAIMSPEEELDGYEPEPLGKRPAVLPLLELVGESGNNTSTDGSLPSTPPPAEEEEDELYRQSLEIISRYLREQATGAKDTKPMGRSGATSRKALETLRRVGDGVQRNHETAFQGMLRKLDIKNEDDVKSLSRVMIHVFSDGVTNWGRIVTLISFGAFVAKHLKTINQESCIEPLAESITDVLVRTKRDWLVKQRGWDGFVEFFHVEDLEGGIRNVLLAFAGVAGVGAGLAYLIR
MCL1-BIM inh – MCL1-BIM-BH3 interaction inhibition (human). GST-MCL1 / FITC-Bim-BH3 fluorescence polarization. inhibition, % at 10.9 µM. 320,000 tested, 0.68% active. AID 2057;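 active means inhibition above the mean inhibition of all tested compounds plus 3 SD, set per campaign, cut at about 40% in these data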;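 further: 0% = DMSO wells and 100% = unlabeled Bim-BH3 peptide control; higher means more loss of mP so more displacement of Bim peptide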
Mcl1 Bid PPI – disrupts binding of human Mcl-1 to Bid peptide | Q07820 | TR-FRET Mcl-1/Bid-Dy647 peptide binding, 1536-well | inhibition, % at 21.7 µM | 220,000 tested, 0.97% active;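 active means compounds that cut the binding signal by more than half at the single screening dose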;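 further: His-tagged Mcl-1 with europium anti-His antibody binding Bid BH3 peptide; 0% = Mcl-1 plus peptide wells and 100% = peptide-only wells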
GLD-1 TGE inh – GLD-1-TGE RNA interaction inhibition (C. elegans) | purified GLD-1 + fluorescein TGE RNA, fluorescence polarization | inhibition, % at 5.96 µM | 320,000 tested, 0.44% active | AID 2280;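 active means percent inhibition above a per-plate cutoff, the plate mean of test compounds plus 3 SD, cut at about 30% in these data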;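 further: 0% = DMSO wells with GLD-1 and probe and 100% = wells lacking GLD-1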
Mcl1-Noxa inh – disrupts binding of human Mcl-1 to Noxa peptide | Q07820 | TR-FRET Mcl-1/Noxa peptide binding, 2 h | inhibition, % at 21.7 µM | 220,000 tested, 1.5% active | AID 1022;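 active means compounds that cut the protein-peptide binding signal by more than 50% relative to plate controls in a single-dose test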;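 further: His-tagged Mcl-1 with rhodamine Noxa BH3 peptide and terbium anti-His antibody; 0% = Mcl-1 plus Noxa peptide wells and 100% = peptide-only wells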
Bcl-xL primary – Bcl-xL (human) inhibition | inhibition, % at 10.9 µM | Q07817 | GST-Bcl-xL / FITC-Bim BH3 peptide fluorescence polarization | AID 2129 | 320,000 tested, 0.7% active;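 active means inhibition above the mean of all tested compounds plus 3 SD, cutoff set per campaign, cut at about 30% in these data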;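 further: 0% = DMSO wells and 100% = unlabeled Bim-BH3 peptide competitor; inhibitors lower millipolarization by displacing the labeled peptide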
Target sequence (Q07817 whole entry, looked up): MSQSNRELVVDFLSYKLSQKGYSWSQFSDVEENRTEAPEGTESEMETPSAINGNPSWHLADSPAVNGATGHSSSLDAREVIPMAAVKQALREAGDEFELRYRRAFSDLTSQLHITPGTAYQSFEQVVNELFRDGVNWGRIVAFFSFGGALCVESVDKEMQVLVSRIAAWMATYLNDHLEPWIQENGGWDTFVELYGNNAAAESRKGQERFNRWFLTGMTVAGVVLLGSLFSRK
An asterisk follows results filed as active; . = not tested or not shown.

SMILES | Mcl-1 Bim block | MCL1-BIM inh | Mcl1 Bid PPI | GLD-1 TGE inh | Mcl1-Noxa inh | Bcl-xL primary
CCCN1CCN(c2nc(-c3cccs3)nc3ccccc23)CC1 | -2 | 6 | -11 | 3 | 53* | 4
COc1cc(OC)c(-c2nn3c(-c4ccco4)nnc3s2)cc1OC | 4 | . | -8 | . | 64* | .
CCOc1ccc(NC(=O)Cc2ccc(S(=O)(=O)N3CCOCC3)s2)cc1OCC | . | -4 | . | -15 | . | 2
O=C(NN1C(=O)/C(=C/C=C/c2ccccc2)SC1=S)c1ccncc1 | 3 | -79 | -5 | -47 | 14 | -50
CN(CC(=O)OCC(N)=O)S(=O)(=O)c1ccc(Cl)cc1 | 0 | -2 | -26 | 5 | 3 | 0
CN=c1scc(-c2cccs2)n1/N=C/c1ccccc1O | -7 | 8 | -37 | 5 | 3 | 9
CCn1c(CSc2nc3ccccc3s2)nnc1SCC(=O)c1ccc(O)c(O)c1 | -1 | 21 | -99 | 2 | 62* | 9
COC(=O)C1=C(C)OC(N)=C(C#N)C1c1ccccc1F (stereo not drawn) | -4 | 10 | -15 | 2 | 8 | 6
O=C(/C(=N/N=C/c1ccc(O)c(O)c1)c1ccccc1)c1ccccc1 | -12 | 16 | -26 | 4 | 51* | 2
O=C1CCC/C(=N\NC(=O)COc2ccc(Cl)cc2)C1 | 0 | 10 | -14 | 64* | 16 | 6
Cc1c(NC2=C(Cl)C(=O)N(c3ccccc3)C2=O)c(=O)n(-c2ccccc2)n1C | -5 | 2 | -50 | 8 | 31 | 10
Cc1ccc(-c2csc3ncn(CC#N)c(=O)c23)cc1 | 2 | 26 | -34 | 4 | 4 | 12
O=C(Cc1ccccc1)N/N=C/c1cccn1-c1ccc([N+](=O)[O-])cc1 | 12 | 16 | -33 | 1 | 7 | 1
Oc1cccc(Nc2nc(NCC3CCCO3)c3ccccc3n2)c1 (stereo not drawn) | 0 | 5 | 9 | -3 | 58* | 4
CN(C)Cc1cc(C(C)(C)C)cc(C(C)(C)C)c1O | . | 5 | -60 | 8 | -20 | 7
COC(=O)c1ccc(N/N=C/c2cc([N+](=O)[O-])cc(OC)c2O)cc1 | -2 | 5 | 12 | -1 | 61* | 36*
Cc1cc(C)c(S(=O)(=O)/N=C2/C=C(SCC(=O)O)C(=O)c3ccccc32)cc1C | 2 | . | 28 | . | 87* | .
c1ccc(-c2cc(-c3nn4c(-c5ccco5)nnc4s3)c3ccccc3n2)cc1 | 4 | 13 | 38 | 1 | 51* | 9
C[C@H]1c2cccc(O)c2C(O)=C2C(=O)[C@]3(O)C(O)=C(C(N)=O)C(=O)[C@@H](N(C)C)[C@@H]3[C@@H](O)[C@@H]21 | . | 22 | -52 | 0 | -84 | 9
O=C1C=C(O)c2cccc(O)c2C1=O | . | 13 | -78 | 8 | 60* | 12
O=C(N=c1ccn(-c2nc3ccccc3nc2NS(=O)(=O)c2ccc(Cl)cc2)cc1)c1cccs1 | . | 44* | -118 | 15 | -97 | 48*
Cc1ccc(C(=O)Nc2ccc(N3CCCC3)cc2)cc1 | -1 | 1 | -35 | 0 | 78* | 5
O=C(/C=C/Nc1ccc(F)c(Cl)c1)c1ccco1 | 0 | -6 | -49 | 3 | -6 | -1
O=Cc1cn(CC(=O)N2CCCCC2)c2ccccc12 | -1 | -3 | -19 | 6 | -2 | 1
O=C(/C=C/c1ccco1)NC(=S)Nc1ccc(O)c(-c2nc3ccccc3s2)c1 | -6 | 15 | 59* | 5 | 52* | 6
SMILES | Mcl-1 Bim block | MCL1-BIM inh | Mcl1 Bid PPI | GLD-1 TGE inh | Mcl1-Noxa inh | Bcl-xL primary
Cc1nc(NC(=O)c2ccccc2)sc1-c1csc(Nc2cccc(Cl)c2)n1 | 0 | -23 | 94* | -8 | 98* | -7
O=C(Nc1nccs1)c1cc2sccc2n1Cc1ccc(F)cc1 | 0 | 4 | 3 | 1 | -52 | 0
CC1CCCN(C(=O)CN(c2ccccc2)S(=O)(=O)c2ccc(F)cc2)C1 (stereo not drawn) | . | 3 | . | 5 | . | 1
CCOc1ccc(/C=C2\SC(=S)N(N3C(=O)C4CC4C3=O)C2=O)cc1 (stereo not drawn) | -1 | 6 | -43 | 3 | 12 | 10
Cc1ccc(/C=N/NC(=O)NC23CC4CC(CC(C4)C2)C3)o1 | . | -7 | . | -3 | . | -2
O=c1c2cccc3c2c(nn1CN1CCOCC1)-c1ccccc1-3 | 3 | -3 | -4 | 5 | 0 | 3
CCOC(=O)c1c(NS(=O)(=O)c2ccc(Br)cc2)sc2c1CCC2 | -4 | 10 | -17 | 7 | 51* | 15
C=C(C)Cn1c(Sc2nnc(C)s2)nc2c1c(=O)[nH]c(=O)n2C | 0 | 1 | 89* | 1 | -17 | 3
CCc1nnc(NC(=O)c2ccc3ncsc3c2)s1 | . | -1 | 56* | -3 | 41 | 1
N#CC1=C2SCC(O)(c3ccccc3)N2C(=O)CC1c1ccccc1F (stereo not drawn) | 2 | 2 | 16 | 6 | 9 | 7
COc1cc(/C=C2/SC(=O)NC2=O)ccc1Oc1ccc([N+](=O)[O-])cc1[N+](=O)[O-] | . | 10 | -107 | 2 | 90* | 2
CC1CCCN(CCCNC(=O)C2CC(=O)N(CCc3ccccc3)C2)C1 (stereo not drawn) | . | 1 | . | -1 | . | -7
O=C(NCc1ccco1)Nc1ccc(Br)cc1 | -1 | -1 | -8 | 3 | 6 | 0
CCOC1=C/C(=C/c2c(N)n3oc(C)cc3nc2=O)C=CC1=O | 1 | -2 | -42 | -4 | 24 | 0
Cc1ccc2nc(NC(=O)c3ccc(-c4nc5ccccc5s4)s3)sc2c1 | 0 | 1 | 79* | 2 | 52* | 3
O=C(COC(=O)c1cc([N+](=O)[O-])ccc1N1CCOCC1)Nc1c(Cl)cccc1C(F)(F)F | . | 3 | . | 5 | . | 0
NS(=O)(=O)c1cccc(C(=O)NC2CCSc3ccccc32)c1 (stereo not drawn) | . | 6 | . | 13 | . | 2
CCOC(=O)C1=C(CC)OC(N)=C(C#N)C1c1ccc(OC)cc1OC (stereo not drawn) | 18 | 8 | -29 | 5 | 0 | 6
CC(Sc1ccc(S(=O)(=O)N2CCN(C)CC2)cn1)C(=O)NC1CCCCC1 (stereo not drawn) | . | -5 | . | 4 | . | -1
COc1ccc2c(c1)c1nc3ccccc3nc1n2CCn1c(=O)oc2ccccc21 | -2 | -1 | 37 | 3 | 21 | 4
N#Cc1cc(C(=O)c2ccccc2O)cn(-c2nccs2)c1=O | 4 | 15 | -88 | 54* | 24 | 32*
CCNc1nc(NCc2ccccc2)nc(SCC(=O)Nc2ccccc2)n1 | -5 | -2 | 53* | 8 | 10 | 4
CCOc1ccc(CNC(=S)N/N=C/c2cccnc2)cc1 | -3 | 5 | -31 | 2 | 14 | -1
